These results are taken from PubChem BioAssay.

Assay [1] is described as follows: A549 cell viability effects, profiling panel, calcein-AM fluorescence, 48 h, basal (AID 1162). The settings on record: higher = more signal.
Assay [2] is described as follows: adipocyte viability effects, profiling panel, cell-based, 3T3-L1 adipocytes, calcein-AM fluorescence, 48 h, basal (AID 1163). The settings on record: 3T3-L1 adipocytes viability, higher = more signal.
Assay [3] can be described thus: HepG2 cell viability effects, profiling panel, calcein-AM fluorescence, 48 h, basal (AID 1164). As to conditions: higher = more signal.
Assay [4] in a line: MM1S cell viability effects, profiling panel, calcein-AM fluorescence, 48 h, basal (AID 1165).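 Note: viability of MM1S multiple myeloma cells under basal unstimulated conditions.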 As to conditions: higher = more signal.
Assay [5] in a line: basal RPMI8226 viability, no added stimulus, profiling panel, cell-based, calcein-AM fluorescence, 48 h, PK04 Diversity Set (AID 1166).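 Note: cells grown under basal conditions without added stimulus.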 The settings on record: RPMI8226 myeloma viability, higher = more signal.
The nature of assay [6]: basal HepG2 mitochondrial membrane potential changes, profiling panel, cell-based, JC-1 fluorescence, 24 h, 100 nL compound (AID 1167). The settings on record: higher = more signal.
The nature of assay [7]: basal 3T3-L1 adipocyte mitochondrial potential changes, profiling panel, cell-based, JC-1 fluorescence, 3T3-L1 adipocytes, 24 h, 100 nL compound (AID 1168). The settings on record: JC-1 mitochondrial fluorescence, higher = more signal, called active from +8 up or from −8 down.
Assay [8] can be described thus: basal RPMI8226 mitochondrial membrane potential changes, profiling panel, cell-based, JC-1 fluorescence, 24 h, 100 nL compound (AID 1169). The settings on record: RPMI8226 myeloma, JC-1 mitochondrial potential fluorescence, higher = more signal.
Assay [9] is described as follows: basal MM1S mitochondrial membrane potential changes, profiling panel, cell-based, JC-1 fluorescence, 24 h, 100 nL compound (AID 1170). The settings on record: higher = more signal.
A short description of assay [10]: A549 lung cancer cell viability effects, profiling panel, resazurin fluorescence, 24 h, PK04 Diversity Set (AID 1171). The settings on record: higher = more signal, called active from +8 up or from −8 down. In general terms: Alamar Blue is a resazurin reagent that responds to reducing activity.

Calls of active or inactive are those of the source.
Note: test concentration not given here.

Turning to `COc1cc(OC)c(C(O)C2C=CC3C(=O)NC(=O)C3N2Nc2ccccn2)cc1Br` (stereo not given), the z-score in [1] is 0.837; in assay [2], -1.06; in assay [3] it was 0.224; in assay [4], -0.459; in assay [5] it was -0.0109; in assay [6], -0.866. The z-score in assay [7] is 0.0212 (inactive); in [8] it was 0.217; in assay [9] it was 0.171; in [10], -0.924 (inactive).
As to `CC(C)[Si](C#CCCCC#N)(Oc1ccccc1Br)C(C)C`, the z-score in [1] was 0.551; in assay [2] it was -0.924; in assay [3], 0.235; in [4] it was -0.887; in [5], -0.181; in assay [6] it was -0.247. In addition, the z-score in assay [7] was -0.183 (inactive); in [8] it was -0.756; in assay [9], 0.2; in assay [10], -0.0106 (inactive).
Take `O=C1[C@H]2C=C(Br)[C@H](C[C@@H]2OCCCCCCO)[C@@]12CO2`: the z-score in assay [1] is -0.141; in assay [2], -0.572; in assay [3] it was -0.339; in assay [4], -1.04; in [5] it was 0.206; in assay [6], -1.59. Moreover, the z-score is -0.253 (inactive) in assay [7], -0.601 in [8], -0.0629 in [9] and -0.247 (inactive) in [10].
As to `CS(=O)(=O)CCOC(=O)C1=CC(CCCO)=CC(C2CC2)N(Cc2cc3c(cc2Br)OCO3)C=C1C(=O)OCCS(C)(=O)=O` (stereo not given), the z-score in assay [1] is 1.25; in assay [2], 0.385; in assay [3], 0.862; in assay [4] it was -0.538; in [5] it was -0.246; in [6], 3.31. In addition, the z-score in assay [7] is 0.262 (inactive); in [8], -0.41; in assay [9], -1.37; in assay [10], 0.796 (inactive).
On to `COC(=O)C[C@H]1O[C@@H](CCc2ccccc2)[C@@H](C)[C@@H]1[Si](C)(C)c1ccc(OC)cc1`, for which the z-score in assay [1] was 1.47; in assay [2] it was 1.27; in assay [3], -0.755; in assay [4], -0.843; in [5] it was -3.97; in assay [6], 0.453. Moreover, the z-score in [7] is -0.0941 (inactive); in assay [8] it was -1.12; in assay [9] it was -0.0681; in assay [10], 0.989 (inactive).
Take `O=C(CS)NCCCCCNC(=O)[C@@H]1C[C@@H]2C(=O)NCC(=O)N2[C@@H]1c1ccc(O)cc1`: the z-score was 0.347 in [1]; 0.136 in [2]; -1.19 in assay [3]; -0.403 in assay [4]; -0.727 in assay [5]; 1.14 in [6]. For the same compound, the z-score in [7] was -0.00814 (inactive); in assay [8], 0.852; in assay [9], 0.158; in assay [10], -1.31 (inactive).
Take `O=C1C2C=CC(C(O)c3c(F)cccc3Cl)N(Nc3ccccc3F)C2C(=O)N1c1ccccc1` (stereo not given): the z-score in assay [1] was -0.505; in assay [2], -1.08; in assay [3] it was -0.257; in assay [4] it was 0.278; in assay [5], -0.0072; in [6], -1.03. The z-score is -0.217 (inactive) in assay [7], -0.277 in assay [8], -0.298 in assay [9] and -0.103 (inactive) in [10].
As for `CC(CO)N1C(=O)[C@@H]2C3C(=O)OCCC/C=C\[C@H]3OC23C=CCN(CCN2CCOCC2)C(=O)[C@@H]13` (stereo not given in full), the z-score was -0.31 in assay [1]; -0.414 in assay [2]; 0.755 in assay [3]; 1.92 in assay [4]; 0.435 in assay [5]; 0.559 in assay [6]. The z-score is -0.109 (inactive) in [7], 0.357 in assay [8], -1.07 in [9] and -0.7 (inactive) in assay [10].
On to `CCCCC(=C=CC[C@@H](O)c1cccc(OCCO)c1)C[C@@H](O)c1ccccn1`, for which the z-score in assay [1] was -0.0385; in assay [2], 0.317; in [3] it was 0.175; in assay [4], 0.225; in assay [5] it was 0.427; in assay [6], -0.667. The z-score was 0.316 (inactive) in assay [7], 0.907 in [8], -0.578 in assay [9] and 0.764 (inactive) in assay [10].
In the case of `C=CCC(OC(C)=O)[C@@H]1[C@@H](N(Cc2ccc(-c3cccc(C(F)(F)F)c3)o2)C(=O)c2cccc3ccccc23)c2cc(OCCCO)ccc2N1C(=O)Cc1ccc2ccccc2c1` (stereo not given in full), the z-score in [1] is -0.285; in assay [2], 0.784; in [3] it was -0.0575; in [4], -0.564; in assay [5] it was -2.04; in [6] it was 1.1. Besides, the z-score in assay [7] was -0.62 (inactive); in assay [8], -0.0209; in [9], -0.0374; in assay [10], -0.0845 (inactive).
`O=C(CS)NCCCCCNC(=O)[C@H]1C[C@H]2C(=O)NCC(=O)N2[C@H]1c1ccc(O)cc1`: the z-score in assay [1] is 0.67; in [2] it was 0.537; in assay [3] it was -0.815; in assay [4], 0.0607; in [5], -0.261; in [6], -0.557. Besides, the z-score in assay [7] is 0.185 (inactive); in assay [8], 0.415; in [9] it was -0.167; in [10] it was 0.847 (inactive).
With `O=C1C2C=CC(C(O)C=Cc3ccc([N+](=O)[O-])cc3)N(n3cnnc3)C2C(=O)N1Cc1ccccc1` (stereo not given), the z-score is -0.915 in [1]; 0.0646 in assay [2]; -0.129 in assay [3]; -0.232 in assay [4]; -1.03 in assay [5]; -1.07 in assay [6]. Further, the z-score in assay [7] was -0.566 (inactive); in assay [8] it was 0.646; in [9], -0.178; in [10], 0.367 (inactive).
In the case of `C=C(CCCC)C(=O)CC[C@@H](OC(C)=O)c1ccc(CO)o1`, the z-score in assay [1] is -0.779; in assay [2], 0.37; in [3], -0.293; in [4], 0.0178; in assay [5], -0.878; in [6], -0.885. Further, the z-score in assay [7] is 0.352 (inactive); in [8] it was 0.703; in assay [9] it was -0.179; in assay [10], -0.0655 (inactive).
With `COCCOC(=O)N1C(=O)[C@@]2(c3ccccc31)[C@H](C(=O)N1CCCCCCC1)[C@H]1C(=O)O[C@H](c3ccccc3)[C@H](c3ccccc3)N1[C@@H]2c1ccc(OCCO)cc1`, the z-score is -0.134 in [1]; -0.202 in assay [2]; -0.265 in assay [3]; -0.88 in assay [4]; -1.07 in assay [5]; -0.639 in assay [6]. Moreover, the z-score in assay [7] was -1.75 (inactive); in assay [8], -0.714; in assay [9], -1.15; in [10] it was 0.526 (inactive).
`CO[C@H]1O[C@H](CO)[C@@H](OC(=O)Nc2cccc(F)c2)[C@H](OC(=O)Nc2ccccc2)[C@H]1OC(=O)Nc1ccccc1`: the z-score in assay [1] is -2.2; in assay [2], 1.33; in assay [3] it was -2.94; in assay [4] it was -1.53; in assay [5], -4.26; in assay [6] it was -0.389. Moreover, the z-score is 0.518 (inactive) in [7], -1.33 in assay [8], -0.561 in [9] and -3.72 (inactive) in assay [10].
With `Cc1ccc(S[C@]2(C(=O)O)CC(=O)N(Cc3ccccc3C(F)(F)F)[C@@H]2c2ccc(CO)cc2I)cc1`, the z-score was 0.0342 in assay [1]; -0.217 in [2]; -0.742 in assay [3]; -3.22 in [4]; -1.5 in [5]; -1.06 in assay [6]. The z-score in assay [7] was -0.438 (inactive); in [8] it was -0.275; in [9], -1.48; in [10], 0.834 (inactive).
